Laboratory results as given in ChEMBL document CHEMBL3988442, “University of Dundee, Small-Polar-MMV Screening Library” (2021).
For part of these data: Measured potencies and affinities stand elsewhere.

Legend:
Design in all cases: scale not given: direction of the effect not stated beside the values
[1] = target: Protein translocase subunit SecA (Escherichia coli (strain K12)) (UniProt P10408); test: Assay to Identify E. coli SecA ATPase Inhibitors; assay type: functional; conditions: 30 µM
[2] = target: T1, Ubiquitin-activating enzyme e1, putative (Leishmania donovani (strain BPK282A1)) (UniProt E9BSI1); test: Leishmania donovani Ubiquitin Activating Enzyme (LdE1); assay type: functional; conditions: 30 µM
T1 sequence (whole entry): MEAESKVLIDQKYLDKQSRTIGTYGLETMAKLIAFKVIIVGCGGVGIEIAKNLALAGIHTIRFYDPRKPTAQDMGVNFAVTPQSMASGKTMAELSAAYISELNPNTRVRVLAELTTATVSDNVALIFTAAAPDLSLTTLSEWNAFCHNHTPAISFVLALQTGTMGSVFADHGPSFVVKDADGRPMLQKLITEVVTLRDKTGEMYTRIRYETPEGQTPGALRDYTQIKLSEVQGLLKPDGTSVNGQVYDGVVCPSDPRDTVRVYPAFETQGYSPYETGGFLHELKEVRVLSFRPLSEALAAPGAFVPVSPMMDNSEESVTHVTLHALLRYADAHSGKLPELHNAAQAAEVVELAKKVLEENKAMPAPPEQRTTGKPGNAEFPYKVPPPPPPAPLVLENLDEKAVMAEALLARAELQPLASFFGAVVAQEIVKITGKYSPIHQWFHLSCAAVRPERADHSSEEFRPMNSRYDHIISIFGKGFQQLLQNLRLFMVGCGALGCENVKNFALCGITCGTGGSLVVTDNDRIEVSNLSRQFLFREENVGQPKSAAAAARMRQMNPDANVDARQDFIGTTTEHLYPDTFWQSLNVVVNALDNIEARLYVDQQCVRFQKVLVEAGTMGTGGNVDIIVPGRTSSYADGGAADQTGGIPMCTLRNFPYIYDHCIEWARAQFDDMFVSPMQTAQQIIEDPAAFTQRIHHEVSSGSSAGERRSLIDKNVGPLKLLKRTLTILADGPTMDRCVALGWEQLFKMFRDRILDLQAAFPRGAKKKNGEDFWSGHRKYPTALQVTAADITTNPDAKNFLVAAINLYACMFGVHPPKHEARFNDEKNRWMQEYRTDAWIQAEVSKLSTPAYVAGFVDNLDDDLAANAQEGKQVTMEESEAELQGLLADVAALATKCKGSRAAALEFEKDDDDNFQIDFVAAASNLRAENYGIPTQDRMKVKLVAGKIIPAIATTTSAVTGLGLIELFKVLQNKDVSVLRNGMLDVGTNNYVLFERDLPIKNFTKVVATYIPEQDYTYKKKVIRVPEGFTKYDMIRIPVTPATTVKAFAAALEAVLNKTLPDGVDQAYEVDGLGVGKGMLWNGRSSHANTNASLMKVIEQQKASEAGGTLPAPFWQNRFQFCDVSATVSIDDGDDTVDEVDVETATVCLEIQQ

[3] = target: AMP-activated protein kinase, AMPK (Homo sapiens) (UniProt P54646+O43741+P54619+Q9UGJ0+Q9Y478+Q13131+Q9UGI9); test: AMP-dependent Kinase enzyme assay. An in vitro enzyme assay that detects ADP turnover that is directly proportional to AMPK activity. This uses naive AMPK that is activated during the assay with MK-8722; assay type: functional; conditions: 30 µM
[4] = target: Sialic acid-binding Ig-like lectin 9 (Homo sapiens) (UniProt Q9Y336); test: Hs-Siglec9 ALPHAscreen SOP 20170721; conditions: 10 µM
Sequence of Sialic acid-binding Ig-like lectin 9 (Homo sapiens) (Q9Y336 whole entry): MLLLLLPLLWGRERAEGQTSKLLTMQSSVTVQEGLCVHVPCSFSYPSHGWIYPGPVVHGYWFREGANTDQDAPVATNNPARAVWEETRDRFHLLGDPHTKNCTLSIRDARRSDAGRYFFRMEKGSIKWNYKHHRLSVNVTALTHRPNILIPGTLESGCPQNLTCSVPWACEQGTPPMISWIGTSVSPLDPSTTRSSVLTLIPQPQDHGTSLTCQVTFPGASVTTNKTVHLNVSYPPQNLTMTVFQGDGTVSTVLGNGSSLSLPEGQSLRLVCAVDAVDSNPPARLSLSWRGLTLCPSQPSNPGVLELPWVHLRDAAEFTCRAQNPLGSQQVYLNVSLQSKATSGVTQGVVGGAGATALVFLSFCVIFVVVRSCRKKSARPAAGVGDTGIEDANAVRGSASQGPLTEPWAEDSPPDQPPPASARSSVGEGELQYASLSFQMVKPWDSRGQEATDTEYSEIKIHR

[5] = system: Trypanosoma cruzi; test: Trypanosoma cruzi phosphomannomutase and mannose-1-phosphate guanylyltransferase assay; assay type: functional; conditions: 10 µM
[6] = target: T2, Arginase-2, mitochondrial (Homo sapiens) (UniProt P78540); test: in vitro enzyme assay to detect the production of urea directly proportional to the activity of Arginase II; assay type: functional; conditions: 33.3 µM; further: in the data most compounds retested in dose-response had high values
T2 sequence (whole entry): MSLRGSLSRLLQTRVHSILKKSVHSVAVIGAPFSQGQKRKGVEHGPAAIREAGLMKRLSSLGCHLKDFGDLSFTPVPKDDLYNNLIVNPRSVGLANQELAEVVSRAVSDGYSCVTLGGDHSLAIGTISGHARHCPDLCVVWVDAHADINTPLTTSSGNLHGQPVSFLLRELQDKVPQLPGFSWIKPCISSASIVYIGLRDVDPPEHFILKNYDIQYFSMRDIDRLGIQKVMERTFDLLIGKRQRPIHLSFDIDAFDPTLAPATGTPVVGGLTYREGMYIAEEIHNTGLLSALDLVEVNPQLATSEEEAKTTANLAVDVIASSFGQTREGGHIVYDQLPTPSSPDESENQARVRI

[7] = target: T3, Proteasome subunit beta (Trypanosoma cruzi) (UniProt O96673); test: Trypanosoma cruzi proteasome chymotrypsin-like activity (TcProtChymo) assay.; further: in the data most compounds retested in dose-response had high values; assay type: functional; conditions: 9.37 µM
T3 sequence (whole entry): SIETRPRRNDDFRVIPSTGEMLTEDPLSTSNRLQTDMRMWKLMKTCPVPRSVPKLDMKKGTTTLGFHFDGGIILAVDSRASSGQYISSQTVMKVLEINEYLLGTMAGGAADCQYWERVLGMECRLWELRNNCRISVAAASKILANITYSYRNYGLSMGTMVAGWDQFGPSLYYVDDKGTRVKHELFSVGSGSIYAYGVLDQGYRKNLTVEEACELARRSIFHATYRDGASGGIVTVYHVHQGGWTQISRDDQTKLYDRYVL

[8] = species: Homo sapiens; test: To identify inhibition of the IFN signalling (Jak-Stat) pathway via expression of an eGFP reporter gene under the control of an IFN-stimulated response element (ISRE) containing MxA promoter.; assay type: functional; conditions: 30 µM
[9] = target: T4, Tyrosyl-tRNA synthetase, putative (Trypanosoma cruzi (strain CL Brener)) (UniProt Q4DSP6); test: Trypanosoma cruzi tyrosyl tRNA synthetase (TcYRS) _High Tyrosine SOP; assay type: functional; conditions: 30 µM; further: in the data most compounds retested in dose-response had high values
T4 sequence (whole entry): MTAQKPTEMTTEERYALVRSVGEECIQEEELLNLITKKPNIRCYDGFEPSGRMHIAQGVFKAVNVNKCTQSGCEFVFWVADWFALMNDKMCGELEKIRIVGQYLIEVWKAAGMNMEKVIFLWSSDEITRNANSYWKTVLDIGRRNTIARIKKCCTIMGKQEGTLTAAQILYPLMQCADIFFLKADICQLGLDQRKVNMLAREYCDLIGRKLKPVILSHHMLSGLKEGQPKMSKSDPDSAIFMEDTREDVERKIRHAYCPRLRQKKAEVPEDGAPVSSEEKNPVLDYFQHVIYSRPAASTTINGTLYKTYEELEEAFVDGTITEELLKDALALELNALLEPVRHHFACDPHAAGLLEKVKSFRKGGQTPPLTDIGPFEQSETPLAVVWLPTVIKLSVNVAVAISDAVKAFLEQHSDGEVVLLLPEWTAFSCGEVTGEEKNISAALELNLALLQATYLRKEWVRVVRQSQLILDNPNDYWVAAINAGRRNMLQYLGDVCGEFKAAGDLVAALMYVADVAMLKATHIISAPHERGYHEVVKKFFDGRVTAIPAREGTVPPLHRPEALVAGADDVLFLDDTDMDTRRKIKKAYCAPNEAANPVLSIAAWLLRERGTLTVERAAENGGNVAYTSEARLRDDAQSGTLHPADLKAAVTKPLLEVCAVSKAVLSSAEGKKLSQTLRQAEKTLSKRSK

[10] = target: T4, Tyrosyl-tRNA synthetase, putative (Trypanosoma cruzi (strain CL Brener)); test: Trypanosoma cruzi tyrosyl tRNA synthetase (TcYRS) SOP; assay type: functional; conditions: 30 µM
[11] = target: Chromo domain-containing protein 1 (Saccharomyces cerevisiae (strain ATCC 204508 / S288c) (Baker's yeast)) (UniProt P32657); test: ScCHD-1 Enzyme Inhibition Assay; assay type: functional; conditions: 30 µM; further: in the data most compounds retested in dose-response had high values
Sequence of Chromo domain-containing protein 1 (Saccharomyces cerevisiae (strain ATCC 204508 / S288c) (Baker's yeast)) (P32657 whole entry, the tested form may be a part): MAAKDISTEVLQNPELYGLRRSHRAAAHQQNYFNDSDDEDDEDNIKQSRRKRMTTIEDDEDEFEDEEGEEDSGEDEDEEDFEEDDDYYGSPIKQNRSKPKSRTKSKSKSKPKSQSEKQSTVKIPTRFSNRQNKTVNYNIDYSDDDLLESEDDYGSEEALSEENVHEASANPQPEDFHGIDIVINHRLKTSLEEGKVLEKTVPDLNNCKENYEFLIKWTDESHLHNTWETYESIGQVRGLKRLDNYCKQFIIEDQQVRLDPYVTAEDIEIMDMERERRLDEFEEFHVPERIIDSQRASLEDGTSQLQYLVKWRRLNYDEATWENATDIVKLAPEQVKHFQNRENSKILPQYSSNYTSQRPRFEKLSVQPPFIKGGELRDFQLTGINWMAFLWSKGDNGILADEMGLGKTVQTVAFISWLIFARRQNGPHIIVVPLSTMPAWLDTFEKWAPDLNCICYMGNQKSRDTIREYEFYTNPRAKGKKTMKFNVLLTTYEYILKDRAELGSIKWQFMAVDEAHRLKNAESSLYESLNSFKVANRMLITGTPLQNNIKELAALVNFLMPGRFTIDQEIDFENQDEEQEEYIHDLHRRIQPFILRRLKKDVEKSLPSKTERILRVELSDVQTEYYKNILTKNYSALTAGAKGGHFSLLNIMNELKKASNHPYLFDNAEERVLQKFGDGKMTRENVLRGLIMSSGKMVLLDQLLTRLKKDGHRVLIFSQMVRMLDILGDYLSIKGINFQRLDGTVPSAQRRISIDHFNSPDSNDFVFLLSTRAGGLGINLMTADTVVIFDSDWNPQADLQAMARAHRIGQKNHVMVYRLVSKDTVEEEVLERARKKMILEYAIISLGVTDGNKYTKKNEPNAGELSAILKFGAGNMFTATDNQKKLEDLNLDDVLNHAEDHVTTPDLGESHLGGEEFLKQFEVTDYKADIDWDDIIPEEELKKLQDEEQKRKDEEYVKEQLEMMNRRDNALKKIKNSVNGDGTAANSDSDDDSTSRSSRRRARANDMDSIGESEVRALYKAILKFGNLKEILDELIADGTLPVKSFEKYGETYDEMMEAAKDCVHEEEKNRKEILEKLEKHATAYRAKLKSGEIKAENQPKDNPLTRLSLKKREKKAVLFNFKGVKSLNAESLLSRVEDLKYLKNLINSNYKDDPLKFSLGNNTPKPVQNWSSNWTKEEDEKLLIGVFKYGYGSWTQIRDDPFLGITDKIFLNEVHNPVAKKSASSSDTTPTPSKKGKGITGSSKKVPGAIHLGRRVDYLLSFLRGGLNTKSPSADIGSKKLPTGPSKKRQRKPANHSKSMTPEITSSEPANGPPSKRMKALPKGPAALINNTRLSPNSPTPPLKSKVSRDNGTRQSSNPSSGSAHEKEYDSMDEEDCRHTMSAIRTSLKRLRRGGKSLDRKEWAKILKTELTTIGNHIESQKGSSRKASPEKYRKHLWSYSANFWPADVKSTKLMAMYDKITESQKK

Sequence of Protein translocase subunit SecA (Escherichia coli (strain K12)) (P10408 whole entry): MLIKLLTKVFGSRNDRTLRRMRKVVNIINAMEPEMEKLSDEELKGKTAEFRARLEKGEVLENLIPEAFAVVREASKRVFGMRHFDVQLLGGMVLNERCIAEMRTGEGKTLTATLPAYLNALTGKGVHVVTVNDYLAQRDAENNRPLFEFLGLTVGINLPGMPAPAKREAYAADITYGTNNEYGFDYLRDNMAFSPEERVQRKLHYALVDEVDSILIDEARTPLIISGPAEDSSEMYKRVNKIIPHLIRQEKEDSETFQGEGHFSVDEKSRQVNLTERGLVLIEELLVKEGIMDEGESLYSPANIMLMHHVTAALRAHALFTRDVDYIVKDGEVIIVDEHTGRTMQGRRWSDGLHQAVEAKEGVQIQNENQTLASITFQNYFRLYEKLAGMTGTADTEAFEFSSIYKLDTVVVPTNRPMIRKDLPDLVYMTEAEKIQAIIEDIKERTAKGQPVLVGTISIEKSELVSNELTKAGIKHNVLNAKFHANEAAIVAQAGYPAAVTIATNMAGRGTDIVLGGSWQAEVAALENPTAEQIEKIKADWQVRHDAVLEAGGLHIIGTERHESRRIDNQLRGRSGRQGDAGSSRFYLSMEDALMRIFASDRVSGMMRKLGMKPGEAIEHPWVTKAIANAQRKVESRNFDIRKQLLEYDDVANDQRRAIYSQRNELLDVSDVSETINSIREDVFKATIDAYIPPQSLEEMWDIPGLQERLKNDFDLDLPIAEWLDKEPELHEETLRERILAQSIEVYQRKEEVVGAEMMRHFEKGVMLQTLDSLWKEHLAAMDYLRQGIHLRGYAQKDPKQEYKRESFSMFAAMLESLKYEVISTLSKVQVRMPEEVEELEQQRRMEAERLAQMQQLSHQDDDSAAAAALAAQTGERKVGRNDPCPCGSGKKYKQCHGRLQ

Compound | Percent Effect [1] | Percent Effect [2] | Percent Effect [3] | Percent Effect [4] | Percent Effect [5] | Percent Effect [6] | Percent Effect [7] | Percent Effect [8] | Percent Effect [9] | Percent Effect [10] | Percent Effect [11]
COCCn1nc(C(=O)N2CCCC2c2cccc(F)c2)ccc1=O (stereo unspecified) | -0.858% | 5.41% | -0.552% | 11.3% | 2.9% | 10% | 8.1% | -4.91% | -0.529% | -2.44% | -0.976%
COCc1noc(C2(c3ccc(F)cc3)CCOCC2)n1 | 3.24% | 8.11% | 7.86% | 11.7% | -7.72% | -3.81% | 11.4% | 40.2% | 0.529% | -2.44% | -5.88%
Cc1ccc(C(=O)N2CCC3(CCN(C(=O)c4cccnc4)C3)CC2)o1 | -2.08% | 13.5% | 6.42% | -12.6% | -3.62% | 14.3% | 13.8% | -16.6% | 1.08% | 5.13% | -2.81%
CC(C)c1nccn1C1CCCN(C(=O)c2ccnc(N(C)C)c2)C1 (stereo unspecified) | -2.97% | -7.79% | -1.67% | -1.25% | 0.0979% | 1.47% | 10.6% | 18.4% | 1.91% | -11.8% | -18.1%
CCc1noc(CN2CCN(C(=O)N(C)C)CC2)n1 | -5.22% | -2.53% | 7.62% | 3.9% | -5.38% | 0.38% | 4.83% | 23.4% | -5.42% | -16.5% | -4.89%
O=C(N1CCOCC1)[C@@]12CCO[C@@H]1CCN(Cc1ccccc1F)C2 | -0.952% | -4% | -2.07% | 6.8% | -6.88% | 29.8% | 12.2% | 0.338% | 1.06% | -2.56% | -3.56%
CCNC(=O)N1CCCCC1CCO (stereo unspecified) | 1.22% | 8.11% | -0.623% | 17.1% | 5.99% | 6.67% | -0.69% | -3.81% | 0.529% | 7.32% | -10.1%
CC(=O)N1CCCCC1c1cc(C(=O)N2CCOCC2)[nH]n1 (stereo unspecified) | -1.41% | 14.9% | 11% | -1.29% | -1.38% | -0.232% | 6.86% | 2.98% | 5.38% | 14.3% | -10.1%
O=C(CCNC(=O)c1ccoc1)Nc1c(F)cccc1F | 0.646% | 18.2% | -4.32% | 5.34% | -2.84% | 4.42% | 18.8% | 14% | 6.67% | 21.2% | -3.32%
COCCCNC(=O)CN(C)C(=O)c1cc(C)ccc1N(C)C(C)C | -2.35% | 10.8% | -5.29% | 6.07% | 0.65% | -3.88% | 0% | 5.31% | 1.98% | 13.4% | -2.86%
Cc1cc(F)ccc1CN1CCCC2(C1)OCCO2 | -1.89% | 2.7% | -1.85% | -3.22% | 0.391% | 1.67% | 6.34% | 1.71% | 2.97% | -3.66% | -3.73%
CC1CCN(CCNC(=O)C2CCN(S(N)(=O)=O)CC2)CC1 | -1.93% | 9.72% | -5.79% | -4.04% | -3.4% | 1.77% | 10% | 3.48% | 2.1% | 5.13% | -2.96%
CC(NC(=O)NCCCN(C)S(C)(=O)=O)c1cccc(Cl)c1 (stereo unspecified) | 1.78% | 6.33% | 0.875% | -4.21% | -2.97% | 0.215% | 11.8% | 13.8% | 9.38% | 7.59% | 0.197%
Cc1cc(C)c(CNC(=O)NCc2ccc3c(c2)CCC3)c(=O)[nH]1 | -1.46% | 10.5% | -2.73% | 4% | -3.38% | 4.6% | 6.85% | 4.84% | 5.39% | 0% | 0.252%
N#Cc1ccc(N2CCN(C(=O)c3cc(C4CC4)[nH]n3)CC2)c(F)c1 | -6.31% | 8.11% | -4.12% | 19.3% | 5.29% | -4.99% | -0.179% | 7.83% | 4.95% | 23.2% | -7.65%
O=C(CCCOc1ccc(F)cc1)N1CCCC(n2cccn2)C1 (stereo unspecified) | -2.63% | 13% | 4.56% | 2.38% | -3.82% | 2.74% | 6.71% | 15.8% | 2.86% | 11.8% | -14.5%
Cc1nc(CN2CCCCC2Cn2cncn2)nc2ccccc12 (stereo unspecified) | -2.07% | 26% | -3.54% | -19.4% | 3.23% | 1.47% | 20.1% | 2.22% | 10.5% | 23.5% | -22.8%
Cc1ccoc1C(=O)N1C[C@H]2CCC[C@@]2(COCc2ccncc2)C1 | -1.22% | 18.2% | -2.61% | 3.02% | 2.66% | -3.23% | -2.44% | 1.6% | 5.29% | 11.5% | -4.37%
COCC1c2c(cnn2CC2CCOCC2)CCN1Cc1ccoc1 (stereo unspecified) | -3.48% | 8.11% | 4.63% | 0.649% | 1.76% | 4.17% | 16% | -5.7% | 10.9% | 11% | -3.93%
O=C(NCCCN1CCCC1=O)Nc1ccc(Br)cc1Cl | -4.26% | -4% | 3.31% | 6.15% | 3.14% | -3.7% | 7.02% | 8.83% | 0% | 2.56% | -2.19%
COCCN1CCC(Cc2cncc(-c3ccc(C(=O)O)cc3)n2)C1 (stereo unspecified) | -5.18% | 1.35% | 42.5% | -3.43% | -3.75% | -2.55% | 3.43% | 12.6% | 1.07% | 1.3% | -3.54%
